# Most compounds without a hit are left out; they make up all but 3.5% or so of the library.
# FBW7 act: activators of human E3 ligase FBW7 | normalized activity (activation), % at 26.1 µM | AID 1259310 | actives 0.13% (n = 650,000) | AlphaScreen FBW7–phospho-cyclin E peptide binding, activator screen; in the data active means normalized activity above about 1.9%;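 further: purified mutant Fbw7 with reduced substrate affinity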
# Target sequence (Q969H0 whole entry, looked up): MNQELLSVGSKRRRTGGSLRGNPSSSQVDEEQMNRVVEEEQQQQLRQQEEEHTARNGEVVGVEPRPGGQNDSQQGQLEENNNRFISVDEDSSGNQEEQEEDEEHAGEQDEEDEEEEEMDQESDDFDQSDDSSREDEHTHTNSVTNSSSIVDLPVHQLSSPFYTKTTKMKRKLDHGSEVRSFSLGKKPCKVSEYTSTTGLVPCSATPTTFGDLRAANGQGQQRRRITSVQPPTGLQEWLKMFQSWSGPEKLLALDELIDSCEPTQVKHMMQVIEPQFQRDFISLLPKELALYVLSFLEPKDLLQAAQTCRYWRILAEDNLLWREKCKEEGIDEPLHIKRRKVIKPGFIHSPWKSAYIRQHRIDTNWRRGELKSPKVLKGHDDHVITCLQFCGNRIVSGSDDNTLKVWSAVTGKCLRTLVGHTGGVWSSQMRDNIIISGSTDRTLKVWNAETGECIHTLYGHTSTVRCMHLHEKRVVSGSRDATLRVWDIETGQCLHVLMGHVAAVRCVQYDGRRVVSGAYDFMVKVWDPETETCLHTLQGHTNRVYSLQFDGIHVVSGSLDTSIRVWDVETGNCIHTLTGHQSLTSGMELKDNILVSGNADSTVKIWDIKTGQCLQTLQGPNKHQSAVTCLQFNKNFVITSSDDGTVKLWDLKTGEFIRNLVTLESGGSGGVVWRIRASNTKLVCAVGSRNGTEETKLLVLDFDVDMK
# TEAD-YAP inh: TEAD-YAP interaction inhibition; AID 1259422; actives 1.4% (n = 640,000); HEK-TIYL cells, TEAD-Gal4/YAP UAS-luciferase luminescence; inhibition, % at 9.12 µM; in the data active means inhibition above about 32%;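 further: 0% = median of test compound wells and 100% = reference inhibitor wells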
# MITF inh: inhibitors of human MITF. inhibition, % at 2.6 µM. actives 0.91% (n = 650,000). AID 1259374. AlphaScreen MITF homodimerization, bead proximity signal. O75030; in the data active means inhibition above about 50%;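 further: 0% = vehicle wells with protein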
# GPR151 ag: activators of human GPR151; activation, % at 11.2 µM; PathHunter beta-arrestin GPR151 cells, luminescence; actives 1% (n = 650,000); Q8TDV0; in the data active means activation above about 4.9%;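 further: 0% = median of compound wells and 100% = cells with positive control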
# MITF inh conf: human MITF inhibition, confirmation | shares compounds with MITF inh | AlphaScreen MITF homodimerization, biotin/His-MITF beads | inhibition, % at 2.6 µM | actives 16% (n = 4,700);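 active means inhibition above a cutoff derived from the DMSO control wells, cut at about 28% in these data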;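 further: 0% = MITF dimer wells with DMSO only; inhibitors lower the bead chemiluminescence by keeping MITF from dimerizing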
# AS interf DR: counter-screen: compounds optically interfering with AlphaScreen; shares compounds with MITF inh; AlphaScreen optical interference counterscreen, cell-free; IC50, µM; actives 6% (n = 480); call rule not given here
# AlphaScreen intf2: optically interferes with AlphaScreen signal; shares compounds with MITF inh; actives 7.6% (n = 4,700); LysRS AlphaScreen counterscreen, signal interference, triplicate; inhibition, % at 2.6 µM;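 active means inhibition above a cutoff derived from the DMSO control wells, cut at about 30% in these data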
# GPR151 confirm: confirmation of human GPR151 activators; activation, % at 11.2 µM; shares compounds with GPR151 ag; 6,700 tested, under 10 active; GPR151 PathHunter beta-arrestin cells, luminescence, 90 min; % of EA-reagent control over plate median; AID 1508609;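 active means mean percent activation across replicates above the confirmation screen cutoff of 4.91%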
# GPR119 counter: activates human GPR119 in a GPR151 counter-screen. GPR119 PathHunter beta-arrestin cells, luminescence, 90 min; 0 = compound-well median, 100 = enzyme-acceptor control. AID 1508611. actives 0.3% (n = 6,700). activation, % at 11.2 µM. shares compounds with GPR151 ag;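 active means mean percent activation in the counterscreen above 29.09%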;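 further: counterscreen on off-target GPR119 to flag nonselective hits from the GPR151 activator screen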
# * marks the source's active call; other numbers are inactive results; . = not tested or not shown.
SMILES,FBW7 act,TEAD-YAP inh,MITF inh,GPR151 ag,MITF inh conf,AlphaScreen intf2,GPR151 confirm,GPR119 counter,others
COC(=O)N(C)c1nc2ccccc2s1,0,-20,72*,5.1*,-2,-7,0,-10,
COCCCNc1ncnc2sc(C)cc12,0,17,-1,2,.,.,.,.,
CC1=C(C(=O)OCC2CCCO2)C(c2ccc([N+](=O)[O-])cc2)NC(=O)N1 (stereo not given),0,3,-1,0,.,.,.,.,
C=CCN1C(=O)CS/C1=N\NC(=O)c1ccccc1,0,-1,2,18*,.,.,1,4,
Cc1ccc(-n2c(=O)c3oc4ccccc4c3n(CC(N)=O)c2=O)cc1,0,-4,54*,5.5*,11,12,0,-5,
O=C(CNCc1ccccc1)Nc1ccc(N2CCCC2)cc1,1,-21,12,0,.,.,.,.,
Fc1ccccc1/C=N/N=C(\c1ccccc1)C12CN3CN(CN(C3)C1)C2,0,-2,-3,-1,.,.,.,.,
COc1ccc(NC(=O)c2cnc(N3CCN(c4ncccn4)CC3)c3ccccc23)cc1OC,0,50*,63*,5.3*,-9,-4,0,30*,
Cc1cccc(OCCCCNCCO)c1C,0,13,-8,-1,.,.,.,.,
O=C1N[C@@H](COCc2ccccc2)C(=O)N2CCN(C(=O)NCc3ccccc3)C[C@H]12,0,6,75*,7.7*,72*,-3,0,11,AS interf DR=>6.5
CC1CN(CCCOc2cc(Cl)ccc2Cl)CC(C)O1 (stereo not given),0,2,67*,8.0*,2,15,0,-9,
N#Cc1ccccc1CNCc1ccc(Cl)cc1,0,8,52*,0,-5,16,.,.,
O=C1CCCCN1c1cccc(NS(=O)(=O)c2cc(F)ccc2F)c1,1,12,11,7.1*,.,.,3,6,
COc1ccc(CNC(=O)N2CCCC(c3nnc(-c4ccccc4F)s3)C2)cc1 (stereo not given),0,-23,12,0,.,.,.,.,
COc1cc(C=O)ccc1OC(C)c1ccccc1 (stereo not given),0,-6,7,1,.,.,.,.,
CCOC(=O)c1sc2nc3c(c(-c4cccs4)c2c1N)CCC3,0,-6,12,-1,.,.,.,.,
CCSc1nnc(NC(=O)Cn2cnc3ccccc3c2=O)s1,0,-5,0,-1,.,.,.,.,
Cc1ccc(OCCOCCN2CCCCC2)c([N+](=O)[O-])c1,0,4,77*,7.6*,12,14,-1,-12,
Cc1ccc(C(=O)Nc2ccc(-c3nc4ccccc4o3)cc2)c(Cl)c1,1,-9,-3,6.5*,.,.,1,10,
COc1ccc(OC)c(C2C=C(c3cccnc3)Nc3ncnn32)c1 (stereo not given),0,22,-4,-1,.,.,.,.,
N#Cc1ccccc1COc1ccccc1CO,0,-11,12,0,.,.,.,.,
COc1ccc(NC(=O)CC(NCc2ccccn2)C(=O)O)cc1 (stereo not given),0,-15,110*,4,107*,100*,.,.,
O=CN1CCN(C(=O)c2ccccc2Cl)CC1,0,-3,10,1,.,.,.,.,
CNCC#CCOc1ccc(OC)cc1,1,-5,41,1,.,.,.,.,
O=C(N[C@H]1C[C@H]2C(=O)N[C@H](Cc3ccccc3)C(=O)N2C1)c1ccc(Br)cc1,0,-6,-3,0,.,.,.,.,
SMILES,FBW7 act,TEAD-YAP inh,MITF inh,GPR151 ag,MITF inh conf,AlphaScreen intf2,GPR151 confirm,GPR119 counter,others
CCC(=O)Nc1ccc2[nH]c(=O)[nH]c2c1,0,2,4,1,.,.,.,.,
Cc1cc(Br)ccc1OCCOCCN1CCN(C)CC1,0,-7,57*,1,-1,2,.,.,
NNC(=O)c1cc(-c2ccccc2)n(-c2ccccc2)n1,0,-1,-17,-1,.,.,.,.,
O=c1[nH]c(-c2ccco2)nc2sc3c(c12)CCCC3,0,-28,81*,-1,69*,-13,.,.,AS interf DR=>9.7
Cc1ccc(NS(=O)(=O)c2c(C)n(C)c(=O)n(C)c2=O)cc1F,0,14,14,-2,.,.,.,.,
COc1ccc(CN2CCN(Cc3ccco3)CC2)cc1OCc1ccccc1,0,1,60*,0,8,8,.,.,
Cc1cc(C)nc(SCc2c(C(=O)NCc3ccco3)nnn2-c2ccccc2)n1,0,1,-1,1,.,.,.,.,
COc1ccc(CCC(C)NCCCn2ccnc2)cc1 (stereo not given),0,4,43,-1,.,.,.,.,
CCN1CCN(CCOc2ccccc2OCc2ccccc2)CC1,0,3,66*,-3,4,4,.,.,
O=[N+]([O-])c1ccccc1CN1CCC(N2CCN(c3ccccc3F)CC2)CC1,0,5,47,-1,.,.,.,.,
O=C(N/N=C\c1ccccc1F)c1cnccn1,0,-30,10,-1,.,.,.,.,
CCN1CCN(CCOc2ccc(C)cc2OC)CC1,0,4,76*,5.8*,15,19,0,-2,
Cn1cc(-c2nc(Nc3ccc(-n4cnc(N5CCOCC5)n4)cc3)ncc2Br)cn1,0,4,57*,0,67*,3,.,.,AS interf DR=>6.5
CC(=O)Nc1ccc(Nc2ccnc(-c3c(C)nn(C)c3C)n2)cc1,0,54*,-1,4,.,.,.,.,
CCOc1ccc(-c2c(C#N)c(N)nc(SCC(=O)OC)c2C#N)cc1,0,-2,-6,-2,.,.,.,.,
O=C(c1ccncc1)N1CCN(Cc2ccc(Br)cc2)CC1,0,2,77*,10*,6,22,1,16,
O=c1c2cc(-c3ccccc3)sc2ncn1-n1cccc1,0,-68,9,7.7*,.,.,0,3,
CCN(CCN(C)C)Cc1ccc(F)c(F)c1,0,3,60*,-1,0,-5,.,.,
CN1CCN(CCCCOc2ccccc2C=O)CC1,0,3,16,0,.,.,.,.,
CS(=O)(=O)c1ccc2nc(NC(=O)COc3ccc(Cl)cc3Cl)sc2c1,0,-1,74*,-1,10,7,.,.,

# Source: PubChem BioAssay
